Results from PubChem BioAssay AID2315 (National Center for Advancing Translational Sciences (NCATS), 2010).
Among all 290,000 compounds or so, about 27,000 (9.3%) were called active. This is one part of a sample in which actives are shown more often than they occur. A number with no mark means an inactive call. Cut-off read from the data, not from the text of the source: active = inhibition mostly above about 28% (no sharp cut-off); inactive = mostly below about 43%.

Assay: A qHTS for Small Molecule Inhibitors of Shiga Toxin; note: 0% is about no effect
Conditions: Vero cells, Shiga toxin protein synthesis inhibition reporter; at 38.7 µM, hits give high values

Row | SMILES | inhibition
1 | CCn1c(CNc2ccc(OC)cc2)nnc1SCC(=O)c1ccc(OC)cc1 | -15.6% (active)
2 | CCn1cc(C(=O)NCC(=O)NC(C)(C)CO)c(=O)c2cc3c(cc21)OCO3 | -1.71%
3 | COc1ccc(N2C(=O)C(CC(=O)Nc3ccccc3)N(Cc3ccc(OC)c(OC)c3)C2=O)cc1 (stereo not drawn) | 40.7%
4 | CCN(CC)CCNC(=O)CCCCCn1c(=O)[nH]c2cc(C(=O)OC)ccc2c1=O | 11.7%
5 | COc1ccc(N2CCN(S(=O)(=O)c3ccc4c(c3)N(C(C)=O)CCO4)CC2)cc1 | -9.48%
6 | Cc1nn(C)cc1CNC(=O)Nc1ccc(Cl)cc1 | 58.7% (active)
7 | C/C(=N\NS(=O)(=O)c1ccc(Cl)cc1)c1ccc(NC(=O)c2ccco2)cc1 | 34% (active)
8 | O=C(CSCc1c(F)cccc1Cl)NCC1CCCO1 (stereo not drawn) | -5.03%
9 | C=CCNc1nc(Nc2ccc(Cl)cc2)nc(OC)n1 | 71.3% (active)
10 | COc1ccc(N2CC(C(=O)N[C@@H](C)C(=O)N3CCCCC3)CC2=O)cc1 (stereo partly drawn) | -4.4%
11 | O=C(Nc1ccc2c(c1)OCO2)c1sc2cc(Cl)ccc2c1Cl | -13.4%
12 | Oc1ccc(-c2[nH]ncc2-c2nc3ccccc3s2)c(O)c1 | 13.6%
13 | CN1C(=O)[C@H]2[C@@H](C3CC3)N3C(=O)CN(Cc4ccccc4)C(=O)[C@@]3(C)[C@H]2C1=O | 1.87%
14 | CC1CC(C)CN(CCOc2cccc3ccccc23)C1 (stereo not drawn) | -12.3%
15 | CC(=O)c1cccc(NC(=O)CN2C(=O)c3cccnc3Oc3ccc(Cl)cc32)c1 | 1.59%
16 | COc1ccc(CCNc2nc3ccc(C)cc3n3cnnc23)cc1OC | 4.18%
17 | COc1ccc(F)cc1S(=O)(=O)Nc1ccc2c(c1)OCO2 | -6.49%
18 | CC(C)(C)NC(=O)Cn1cnc([N+](=O)[O-])n1 | -6.78%
19 | Cc1cc(C)n(-c2nnc(N3CCN(c4ccccc4)CC3)nn2)n1 | 35.7% (active)
20 | CC(=O)c1cccc(NC(=S)N2CCCC2)c1 | 12.2%
21 | COc1ccc(C(=O)Nc2ccccc2C(=O)NCc2ccco2)cc1 | 55.1% (active)
22 | CC(=O)N1c2ccc(S(=O)(=O)N3CCC(C(=O)NCc4ccc(F)cc4)CC3)cc2CC1C (stereo not drawn) | -3.9%
23 | CC(C)=NN1C(=O)c2ccccc2NC1(C)C | 91.4% (active)
24 | CCn1ccnc1CN(C)C(=O)c1cc(COc2ccc(-n3cncn3)cc2)on1 | 13.3%
25 | COc1ccccc1NC(=O)CN(c1ccccc1OC)S(=O)(=O)c1ccccc1 | -1.35%

Row | SMILES | inhibition
26 | COC(=O)C(=Nc1ccccc1)/C(C(=O)C(=O)N(C)c1ccccc1)=C(\O)c1ccc(Cl)cc1 | 127% (active)
27 | O=C(NCc1ccco1)c1sc2cccc(F)c2c1Cl | 80.8% (active)
28 | CC(CCc1ccccc1)NC(=O)c1cnc(Cl)c(Cl)c1 (stereo not drawn) | 3.47%
29 | O=C(C[n+]1cc(Br)cc2ccccc21)c1ccc(F)cc1 | -6.12%
30 | COc1ccc(NC(=O)CSc2nc(SC)ns2)c(OC)c1 | 69.7% (active)
31 | O=C(O)c1ccc(/C=N/NC(=O)c2ccc(Br)cc2)cc1 | 17.5%
32 | C/C(=N\NC(=O)Cc1ccc(Cl)cc1)c1ccccn1 | 13.2%
33 | N#C/C=C/N1CCN(Cc2ccc3c(c2)OCO3)CC1 | -6.62%
34 | CCOc1ccc(C(=O)Nc2nccs2)cc1[N+](=O)[O-] | 69.4% (active)
35 | Cc1nc(-c2ccc(Cl)cc2)sc1C1(C)CC(c2ccccc2F)=NO1 (stereo not drawn) | 42% (active)
36 | Cc1nc([N+](=O)[O-])cn1CC(=O)Nc1ccc(Cl)cc1 | -12.3%
37 | COC(=O)Cc1ccc(N(Cc2ccccc2F)S(=O)(=O)c2ccc(Br)cc2)cc1 | 9.28%
38 | CN(C(=O)CSc1nc(C2CC2)nc2ccccc12)c1nc(-c2ccccc2)cs1 | 14.4%
39 | O=C(/C=C/c1ccc(N2CCOCC2)cc1)c1ccccc1 | 68% (active)
40 | CC1(C)Cc2ccccc2/C(=C/C(=O)c2ccccc2)N1 | -3.39%
41 | CCOC(=O)/C(C#N)=C\c1c(C)cc(C)c(COC(C)=O)c1C | 30.8% (active)
42 | COCc1c(C(=O)N/N=C/C2CC=CCC2)nnn1-c1nonc1N (stereo not drawn) | -2.4%
43 | O=C(CSc1nnc(Nc2ccccc2)s1)Nc1cccnc1Cl | -14.8%
44 | O=C(CN(CC1CCCO1)C(=O)CNS(=O)(=O)c1ccc(Cl)cc1)NCc1ccccc1 (stereo not drawn) | -14%
45 | O=[N+]([O-])c1ccc(O)c(/C=N/Nc2ccccc2[N+](=O)[O-])c1 | 33.7% (active)
46 | O=C(Nc1cc(C(=O)Nc2ccc(S(=O)(=O)O)cc2)cc(C(=O)Nc2ccc(S(=O)(=O)O)cc2)c1)Nc1cc(C(=O)Nc2ccc(S(=O)(=O)O)cc2)cc(C(=O)Nc2ccc(S(=O)(=O)O)cc2)c1 | -5.01%
47 | COc1cc(/C=C2/C(=O)ON=C2C)ccc1OCc1ccccc1F | 145% (active)
48 | COc1ccc(CSc2nnnn2-c2ccc(O)cc2)cc1F | 19.9%
49 | COc1cc(OC)cc(C(=O)NCCSCc2ccc(Cl)cc2)c1 | -9.78%
50 | COC(C(=O)Nc1ccc(C(C)=O)cc1)c1ccccc1 (stereo not drawn) | 10.3%

Row | SMILES | inhibition
51 | CC(=O)NS(=O)(=O)c1ccc(N/C(N)=N/c2nc(C)cc(C)n2)cc1 | 4.41%
52 | Cc1ccc(C(=O)Nc2ccc(NC(=O)c3cccs3)cc2)c(C)c1 | 2.76%
53 | Cc1ccc(S(=O)(=O)NC(=O)c2cccc(C)c2)cc1 | 18.1%
54 | CCOc1ccc(N(CC(=O)Nc2cccc(OC)c2)S(C)(=O)=O)cc1 | 28.6%
55 | CC(C)Oc1ccc(C(CC(=O)N2CCOCC2)C(C)C)cc1 (stereo not drawn) | 5.33%
56 | CC(C)[C@H](NC(=O)OCc1ccccc1)C(=O)OCc1ccccc1 | 25.1%
57 | CCc1ccc(S(=O)(=O)Nc2cc3c(cc2N2CCCCC2)n(C)c(=O)c(=O)n3C)cc1 | -14.2%
58 | S=C(NN=C1CCN(Cc2ccccc2)CC1)NC1CCCCC1 | 9.13%
59 | Cc1ccc(Cn2c(C)nc3c(c2=O)c2nc4ccccc4nc2n3Cc2ccco2)cc1 | 12.7%
60 | COC(=O)CC1=NN(c2ccccc2)C(=O)C1 | 17.6%
61 | Cc1c(CN2CCCC(C(=O)c3cccc(Cl)c3)C2)c(=O)n(-c2ccccc2)n1C (stereo not drawn) | -7.01%
62 | O=C(c1ccccc1)N1CCC(CC2CC(c3ccc(Cl)cc3)=NO2)(C(=O)NCC2CCCCC2)CC1 (stereo not drawn) | -0.8%
63 | COc1ccc(C2CC(c3cccs3)=NN2C(=O)CCC(=O)O)cc1OC (stereo not drawn) | -4.61%
64 | Cc1cccc(NC(=O)c2ccc([N+](=O)[O-])o2)c1 | 55.5% (active)
65 | CC(C(=O)NC1CCCCC1)N1C(=O)c2cccc3cccc1c23 (stereo not drawn) | -6.55%
66 | O=C(O)C1CC=CCC1C(=O)NCCc1ccccc1 (stereo not drawn) | 5.17%
67 | Cc1cc(=O)oc2c1ccc1ccccc12 | 17.1%
68 | COc1cc2c(cc1OC)CN(C(=O)c1cc(S(=O)(=O)N3CCCCC3)ccc1Cl)CC2 | 2%
69 | COCCCn1c(SCC(=O)NC2CCCC2)nnc1-c1ccccc1 | -6.72%
70 | O=C(Nc1nnc(SCc2c(Cl)cccc2Cl)s1)C1CCCO1 (stereo not drawn) | 86.4%
71 | Cc1ccc(-c2noc(CNC(=O)c3ccoc3C)n2)cc1 | -9.24%
72 | Cc1cc(NC(=O)CSc2nc3c(cc2C#N)CCCCC3)no1 | 78.8% (active)
73 | COc1cccc(/C=C2\C=C(c3ccc(C)cc3)OC2=O)c1OC(C)=O | 11.6%
74 | CC(C)(C)c1ccc(C(=O)CSc2ncn[nH]2)cc1 | 63.4% (active)
75 | COc1ccc(-c2ccnc(SCC(=O)N3CCOCC3)n2)cc1 | 19.9%

Row | SMILES | inhibition
76 | Cc1ccnc(NC(=O)CCC(=O)N(CC(=O)NCc2ccccc2)Cc2ccco2)c1 | -4.34%
77 | CCOC(=O)N/N=C/c1cn(Cc2ccccc2Cl)c2ccccc12 | 20.2%
78 | COc1ccc(S(=O)(=O)N/N=C\c2ccc(OC)c(COc3ccc(C)cc3[N+](=O)[O-])c2)cc1 | -12.5%
79 | NC(=O)CN1CCCC1c1ccc2c(c1)OCCO2 (stereo not drawn) | -2.56%
80 | CCCCNC(=O)CN1C(=O)NC(Cc2ccccc2)(Cc2ccccc2)C1=O | 2.69%
81 | O=C(CSc1nc2ccccc2o1)N1CCN(c2ccc(Cl)cc2)CC1 | -1.01%
82 | CC(C)CCn1c(=O)c2c(nc3n2CCCN3Cc2ccccc2)n(C)c1=O | -11.9%
83 | CC(NC(=O)c1ccccc1C(=O)O)c1ccc(-n2ccnc2)cc1 (stereo not drawn) | 14.3%
84 | COCCOC1CCN(C(=O)c2ccc(OC)c(OC3CCN(C(C)C)CC3)c2)CC1 | 3.86%
85 | COCCNc1nc(-n2nc(C)cc2C)nc2sc3c(c12)CCCC3 | 51.2% (active)
86 | CCOC(=O)C1(CCc2ccccc2)CCN(Cc2ccco2)CC1 | -2.54%
87 | CCOC(=O)Cc1csc(NC(=O)C(C)(C)C)n1 | 86.2% (active)
88 | COc1ccc(C(=O)NCc2nnc(SCC(=O)NC3=NCCS3)n2C)cc1 | -9.89%
89 | O=C(Nc1ccc(N2CCCC2=O)cc1)c1cncc(Br)c1 | -22%
90 | Cc1ccc(CNC(=O)Cc2cn(C)c3ccccc23)cc1 | 12.6%
91 | CC(=O)c1sc(NC(=O)c2cccc3ccccc23)nc1C | 31.4%
92 | COc1ccccc1N1CCN(c2ncnc3sc(C)c(-c4ccccc4)c23)CC1 | 54.8%
93 | CCOC(=O)CNC(=O)CSc1ncccc1-c1nc2ccccc2[nH]1 | -7.03%
94 | CN(c1ccc(OCC(=O)O)cc1)S(=O)(=O)c1ccc2ccccc2c1 | -4.36%
95 | O=C(NNC(=S)Nc1ccc(F)cc1)[C@H]1C[C@@H]1c1ccccc1 | -8.83%
96 | O=C(Nc1ccc(S(=O)(=O)NCC2CCCO2)cc1)c1ccc(F)cc1 (stereo not drawn) | -1.55%
97 | Cc1cc(C)cc(NC(=O)N(C)Cc2ccccc2)c1 | 13.5%
98 | COc1ccc(N(Cc2cc3cc(OC)ccc3[nH]c2=O)S(C)(=O)=O)cc1 | -19.8%
